Holding throughout (assay): DAPPL (digital affinity profiling via proximity ligation, sequencing); 10 mM Tris-HCl pH 7.5, 50 mM NaCl, 1 mM DTT, 4% glycerol, room temperature, 30 min; GST-TFs on glutathione beads, 16-mer random dsDNA library, 0.1% formaldehyde crosslink after washing; high values mean tight binding
Test [1] addresses T1, FEV (Homo sapiens, UniProt Q99581 1-238).
T1 sequence: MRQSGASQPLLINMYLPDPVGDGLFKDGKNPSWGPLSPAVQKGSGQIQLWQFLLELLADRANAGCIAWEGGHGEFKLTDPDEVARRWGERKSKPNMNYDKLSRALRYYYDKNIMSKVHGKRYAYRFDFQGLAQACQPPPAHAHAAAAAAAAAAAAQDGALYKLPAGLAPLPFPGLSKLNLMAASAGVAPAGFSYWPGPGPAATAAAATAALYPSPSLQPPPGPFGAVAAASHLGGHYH
As to conditions: protein: recombinant; tags: N-terminal GST; dsDNA, one strand shown. The procedure, abridged:
(§1)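 Each value of binding signal is a hexamer's read frequency for a factor divided by the same hexamer's frequency in the tag-only sample. Barcoded, bead-captured GST fusions of human transcription factors made in yeast were pooled with that sample and incubated with 200 nmole of a random double-stranded 16-mer DNA library in Tris/NaCl/DTT/glycerol buffer at room temperature for 30 min. Washing, 0.1% formaldehyde crosslinking, proximity ligation, PCR and Illumina NextSeq500 sequencing followed.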

The target in test [2] is ETV5 (Homo sapiens, UniProt P41161 1-510). As to conditions: protein: recombinant; tags: N-terminal GST; dsDNA, one strand shown. In short, it runs like this: as §1
Sequence of ETV5 (P41161 whole entry): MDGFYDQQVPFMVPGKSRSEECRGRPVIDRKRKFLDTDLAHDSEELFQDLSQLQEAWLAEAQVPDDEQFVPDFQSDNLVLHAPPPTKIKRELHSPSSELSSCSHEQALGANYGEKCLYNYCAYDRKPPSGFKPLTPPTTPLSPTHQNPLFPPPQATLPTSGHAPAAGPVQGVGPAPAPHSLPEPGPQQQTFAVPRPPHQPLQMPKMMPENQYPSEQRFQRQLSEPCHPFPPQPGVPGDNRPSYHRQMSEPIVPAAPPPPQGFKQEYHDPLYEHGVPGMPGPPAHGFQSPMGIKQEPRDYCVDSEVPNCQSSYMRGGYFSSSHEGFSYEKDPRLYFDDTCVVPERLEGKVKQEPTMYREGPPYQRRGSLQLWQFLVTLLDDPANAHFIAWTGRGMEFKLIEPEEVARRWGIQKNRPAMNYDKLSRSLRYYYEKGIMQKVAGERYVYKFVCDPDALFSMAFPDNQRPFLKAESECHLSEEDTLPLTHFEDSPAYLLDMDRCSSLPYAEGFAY
The target of test [3] is HSF1 (Homo sapiens, UniProt Q00613 1-529). As to conditions: protein: recombinant; tags: N-terminal GST; chain copies: 3; dsDNA, one strand shown. In short, it runs like this:
as §1

Test [4] concerns the target T2, SPIC (Homo sapiens, UniProt Q8N5J4 1-248).
T2 sequence: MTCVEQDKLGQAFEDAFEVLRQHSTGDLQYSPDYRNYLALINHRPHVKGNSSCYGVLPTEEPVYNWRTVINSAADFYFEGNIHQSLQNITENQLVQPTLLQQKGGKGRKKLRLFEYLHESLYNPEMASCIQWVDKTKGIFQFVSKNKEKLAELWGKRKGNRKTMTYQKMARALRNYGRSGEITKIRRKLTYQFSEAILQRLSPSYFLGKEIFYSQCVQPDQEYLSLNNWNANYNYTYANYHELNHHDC
To be noted: protein: recombinant; tags: N-terminal GST; dsDNA, one strand shown. The procedure, abridged: as §1

Test [5] concerns the target ELF4 (Homo sapiens, UniProt Q99607 1-663). To be noted: protein: recombinant; tags: N-terminal GST; dsDNA, one strand shown. The procedure, abridged:
as §1

For test [6], the target named is T3, ELK4 (Homo sapiens, UniProt P28324-2 1-405).
T3 sequence: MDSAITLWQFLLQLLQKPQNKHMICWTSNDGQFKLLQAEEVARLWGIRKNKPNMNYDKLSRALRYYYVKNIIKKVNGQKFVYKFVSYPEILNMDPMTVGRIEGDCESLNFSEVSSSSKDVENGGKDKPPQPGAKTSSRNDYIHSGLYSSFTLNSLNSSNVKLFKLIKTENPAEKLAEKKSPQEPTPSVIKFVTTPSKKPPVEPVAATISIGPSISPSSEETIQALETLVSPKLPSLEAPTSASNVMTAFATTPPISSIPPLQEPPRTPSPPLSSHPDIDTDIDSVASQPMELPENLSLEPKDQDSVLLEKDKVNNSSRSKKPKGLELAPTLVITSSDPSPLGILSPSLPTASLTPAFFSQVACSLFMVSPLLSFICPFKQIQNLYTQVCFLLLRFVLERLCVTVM
To be noted: protein: recombinant; tags: N-terminal GST; dsDNA, one strand shown. The procedure, abridged: as §1

Test [7] deals with T4, ETV2 (Homo sapiens, UniProt O00321 1-342).
T4 sequence: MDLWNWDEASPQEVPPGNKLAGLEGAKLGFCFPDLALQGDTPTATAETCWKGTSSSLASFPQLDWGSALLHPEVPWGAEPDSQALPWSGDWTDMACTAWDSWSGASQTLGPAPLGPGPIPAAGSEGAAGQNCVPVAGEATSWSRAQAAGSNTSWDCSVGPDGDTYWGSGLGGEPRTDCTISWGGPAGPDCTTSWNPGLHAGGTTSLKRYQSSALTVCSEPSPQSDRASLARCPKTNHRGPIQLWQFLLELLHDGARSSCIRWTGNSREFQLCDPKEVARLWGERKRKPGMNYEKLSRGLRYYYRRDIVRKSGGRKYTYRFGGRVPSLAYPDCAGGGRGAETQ
As to conditions: protein: recombinant; tags: N-terminal GST; dsDNA, one strand shown. In short, it runs like this:
as §1

Test [8] addresses T5, ELF3 (Homo sapiens, UniProt P78545 1-371).
T5 sequence: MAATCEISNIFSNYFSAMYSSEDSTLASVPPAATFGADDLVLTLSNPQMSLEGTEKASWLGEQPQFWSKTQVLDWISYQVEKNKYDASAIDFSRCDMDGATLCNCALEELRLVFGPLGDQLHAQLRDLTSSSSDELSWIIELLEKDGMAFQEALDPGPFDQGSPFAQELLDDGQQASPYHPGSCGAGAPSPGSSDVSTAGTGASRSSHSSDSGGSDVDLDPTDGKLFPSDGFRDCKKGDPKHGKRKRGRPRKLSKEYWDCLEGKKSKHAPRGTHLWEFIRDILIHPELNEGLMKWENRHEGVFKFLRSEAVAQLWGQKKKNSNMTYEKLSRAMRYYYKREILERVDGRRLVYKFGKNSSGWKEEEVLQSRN
As to conditions: protein: recombinant; tags: N-terminal GST; dsDNA, one strand shown. In short, it runs like this:
as §1

In test [9] the target is CRX (Homo sapiens, UniProt O43186 1-299). To be noted: protein: recombinant; tags: N-terminal GST; dsDNA, one strand shown. In short, it runs like this:
as §1

Test [10] concerns the target ETV1 (Homo sapiens, UniProt P50549 1-477). To be noted: protein: recombinant; tags: N-terminal GST; dsDNA, one strand shown. In short, it runs like this:
as §1

In test [11] the target is T6, ERF (Homo sapiens, UniProt P50548 1-548).
T6 sequence: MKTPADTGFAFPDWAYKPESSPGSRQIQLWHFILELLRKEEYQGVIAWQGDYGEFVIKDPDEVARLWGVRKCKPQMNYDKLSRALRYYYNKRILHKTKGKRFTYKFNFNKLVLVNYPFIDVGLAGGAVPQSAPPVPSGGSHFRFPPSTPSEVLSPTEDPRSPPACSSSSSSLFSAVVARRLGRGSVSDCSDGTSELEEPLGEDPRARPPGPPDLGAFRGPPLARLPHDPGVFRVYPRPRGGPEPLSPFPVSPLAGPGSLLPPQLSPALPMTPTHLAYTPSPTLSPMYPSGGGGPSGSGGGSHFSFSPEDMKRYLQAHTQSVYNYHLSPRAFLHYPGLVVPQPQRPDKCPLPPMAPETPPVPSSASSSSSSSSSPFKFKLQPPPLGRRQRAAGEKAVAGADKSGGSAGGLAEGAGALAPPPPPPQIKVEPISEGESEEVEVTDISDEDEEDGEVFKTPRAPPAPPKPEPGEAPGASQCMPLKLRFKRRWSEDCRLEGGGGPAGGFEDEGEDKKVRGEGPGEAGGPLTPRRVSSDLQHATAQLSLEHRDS
As to conditions: protein: recombinant; tags: N-terminal GST; dsDNA, one strand shown. The procedure, abridged:
as §1

The target in test [12] is T7, ETV3L (Homo sapiens, UniProt Q6ZN32 1-361).
T7 sequence: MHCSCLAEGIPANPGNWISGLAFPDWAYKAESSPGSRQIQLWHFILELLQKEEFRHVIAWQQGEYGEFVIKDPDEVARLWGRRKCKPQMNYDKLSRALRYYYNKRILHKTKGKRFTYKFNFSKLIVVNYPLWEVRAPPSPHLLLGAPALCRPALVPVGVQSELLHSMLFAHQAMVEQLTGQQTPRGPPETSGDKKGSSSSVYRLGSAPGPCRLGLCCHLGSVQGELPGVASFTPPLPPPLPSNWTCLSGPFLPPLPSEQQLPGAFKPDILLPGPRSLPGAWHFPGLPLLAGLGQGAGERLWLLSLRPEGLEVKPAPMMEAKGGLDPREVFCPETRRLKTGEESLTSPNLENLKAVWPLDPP
As to conditions: protein: recombinant; tags: N-terminal GST; dsDNA, one strand shown. In short, it runs like this: as §1

Test [13] has as its target T8, ETS2 (Homo sapiens, UniProt P15036 1-469).
T8 sequence: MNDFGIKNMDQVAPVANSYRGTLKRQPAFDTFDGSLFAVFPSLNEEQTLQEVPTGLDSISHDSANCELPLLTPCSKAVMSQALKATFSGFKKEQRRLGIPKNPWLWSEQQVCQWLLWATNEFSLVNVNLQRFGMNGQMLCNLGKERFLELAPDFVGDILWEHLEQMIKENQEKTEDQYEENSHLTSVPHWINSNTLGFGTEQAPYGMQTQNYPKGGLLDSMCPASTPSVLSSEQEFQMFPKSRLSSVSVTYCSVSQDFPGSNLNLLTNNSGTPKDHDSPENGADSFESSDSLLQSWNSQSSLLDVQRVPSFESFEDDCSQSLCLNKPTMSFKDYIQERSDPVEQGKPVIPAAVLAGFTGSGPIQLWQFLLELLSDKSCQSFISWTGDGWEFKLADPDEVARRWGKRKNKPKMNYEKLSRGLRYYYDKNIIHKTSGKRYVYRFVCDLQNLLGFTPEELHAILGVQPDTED
To be noted: protein: recombinant; tags: N-terminal GST; dsDNA, one strand shown. The procedure, abridged: as §1

The target of test [14] is T9, SPDEF (Homo sapiens, UniProt O95238 1-335).
T9 sequence: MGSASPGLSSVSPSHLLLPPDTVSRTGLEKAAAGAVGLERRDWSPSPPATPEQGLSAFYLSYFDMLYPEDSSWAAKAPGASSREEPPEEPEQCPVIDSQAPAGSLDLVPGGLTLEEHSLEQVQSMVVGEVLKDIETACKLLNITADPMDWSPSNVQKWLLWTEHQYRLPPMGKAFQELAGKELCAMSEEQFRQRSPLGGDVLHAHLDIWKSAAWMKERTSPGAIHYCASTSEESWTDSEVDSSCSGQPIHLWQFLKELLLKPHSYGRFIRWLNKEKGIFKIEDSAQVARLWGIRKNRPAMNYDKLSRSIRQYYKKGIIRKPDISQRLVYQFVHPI
As to conditions: protein: recombinant; tags: N-terminal GST; dsDNA, one strand shown. The procedure, abridged:
as §1

Test [15] concerns the target T10, ETV7 (Homo sapiens, UniProt Q9Y603 1-341).
T10 sequence: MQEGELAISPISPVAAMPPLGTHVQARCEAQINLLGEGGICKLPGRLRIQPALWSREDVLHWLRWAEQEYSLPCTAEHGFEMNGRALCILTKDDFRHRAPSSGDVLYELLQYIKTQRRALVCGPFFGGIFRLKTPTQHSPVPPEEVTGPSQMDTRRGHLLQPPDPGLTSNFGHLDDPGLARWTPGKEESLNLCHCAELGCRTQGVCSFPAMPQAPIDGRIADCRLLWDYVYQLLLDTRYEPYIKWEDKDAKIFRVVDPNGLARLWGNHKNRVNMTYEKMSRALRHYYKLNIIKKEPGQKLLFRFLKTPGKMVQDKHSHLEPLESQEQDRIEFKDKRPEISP
As to conditions: protein: recombinant; tags: N-terminal GST; dsDNA, one strand shown. In short, it runs like this: as §1

In test [16] the target is T11, ELF5 (Homo sapiens, UniProt Q9UKW6-2 1-255).
T11 sequence: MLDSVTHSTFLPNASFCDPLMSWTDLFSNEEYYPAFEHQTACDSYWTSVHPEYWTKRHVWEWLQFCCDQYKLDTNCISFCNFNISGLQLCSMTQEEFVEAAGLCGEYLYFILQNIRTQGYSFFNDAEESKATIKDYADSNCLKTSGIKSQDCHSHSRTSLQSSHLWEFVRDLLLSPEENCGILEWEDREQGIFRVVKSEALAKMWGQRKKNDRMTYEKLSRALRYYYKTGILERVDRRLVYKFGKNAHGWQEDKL
As to conditions: protein: recombinant; tags: N-terminal GST; dsDNA, one strand shown. In short, it runs like this:
as §1

Test [17] concerns the target T12, ETV3 (Homo sapiens, UniProt P41162-2 1-143).
T12 sequence: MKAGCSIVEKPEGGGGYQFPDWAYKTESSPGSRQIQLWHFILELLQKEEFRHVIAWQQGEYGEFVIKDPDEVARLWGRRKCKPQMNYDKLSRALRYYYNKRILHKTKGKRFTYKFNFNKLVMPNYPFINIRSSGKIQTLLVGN
To be noted: protein: recombinant; tags: N-terminal GST; dsDNA, one strand shown. In short, it runs like this:
as §1

Test [18] deals with ETV6 (Homo sapiens, UniProt P41212 1-452). To be noted: protein: recombinant; tags: N-terminal GST; dsDNA, one strand shown. In short, it runs like this:
as §1

Sequence of ETV1 (P50549 whole entry): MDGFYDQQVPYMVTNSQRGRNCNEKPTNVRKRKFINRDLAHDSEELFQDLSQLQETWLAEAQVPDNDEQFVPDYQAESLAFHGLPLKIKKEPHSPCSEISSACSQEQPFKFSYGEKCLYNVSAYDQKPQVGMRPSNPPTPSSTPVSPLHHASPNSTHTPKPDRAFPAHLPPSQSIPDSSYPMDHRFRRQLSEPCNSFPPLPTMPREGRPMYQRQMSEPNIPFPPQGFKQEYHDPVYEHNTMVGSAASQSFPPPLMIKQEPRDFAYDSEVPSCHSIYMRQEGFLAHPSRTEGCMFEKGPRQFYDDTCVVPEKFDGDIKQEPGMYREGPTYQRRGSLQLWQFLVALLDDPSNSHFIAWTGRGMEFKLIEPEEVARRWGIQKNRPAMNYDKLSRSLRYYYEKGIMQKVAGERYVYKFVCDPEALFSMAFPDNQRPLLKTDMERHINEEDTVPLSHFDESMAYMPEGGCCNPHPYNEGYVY
Sequence of ELF4 (Q99607 whole entry): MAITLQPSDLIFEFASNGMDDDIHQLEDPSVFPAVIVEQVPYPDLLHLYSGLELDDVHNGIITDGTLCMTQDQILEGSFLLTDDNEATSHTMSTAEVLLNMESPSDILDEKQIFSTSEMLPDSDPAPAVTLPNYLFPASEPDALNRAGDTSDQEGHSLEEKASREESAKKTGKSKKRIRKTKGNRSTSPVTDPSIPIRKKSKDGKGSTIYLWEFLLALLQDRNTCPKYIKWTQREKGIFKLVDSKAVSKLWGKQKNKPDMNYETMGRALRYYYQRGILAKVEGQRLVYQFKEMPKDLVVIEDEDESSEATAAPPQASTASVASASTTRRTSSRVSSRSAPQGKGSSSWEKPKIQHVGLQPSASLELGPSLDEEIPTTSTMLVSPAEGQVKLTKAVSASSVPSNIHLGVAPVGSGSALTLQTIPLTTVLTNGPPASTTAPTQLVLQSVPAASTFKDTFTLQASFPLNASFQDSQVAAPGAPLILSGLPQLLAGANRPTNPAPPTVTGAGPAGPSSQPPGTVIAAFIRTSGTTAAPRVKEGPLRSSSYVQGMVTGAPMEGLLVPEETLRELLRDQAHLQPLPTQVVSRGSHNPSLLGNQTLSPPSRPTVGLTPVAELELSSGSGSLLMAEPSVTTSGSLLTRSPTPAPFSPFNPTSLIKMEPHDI
Sequence of ETV6 (P41212 whole entry): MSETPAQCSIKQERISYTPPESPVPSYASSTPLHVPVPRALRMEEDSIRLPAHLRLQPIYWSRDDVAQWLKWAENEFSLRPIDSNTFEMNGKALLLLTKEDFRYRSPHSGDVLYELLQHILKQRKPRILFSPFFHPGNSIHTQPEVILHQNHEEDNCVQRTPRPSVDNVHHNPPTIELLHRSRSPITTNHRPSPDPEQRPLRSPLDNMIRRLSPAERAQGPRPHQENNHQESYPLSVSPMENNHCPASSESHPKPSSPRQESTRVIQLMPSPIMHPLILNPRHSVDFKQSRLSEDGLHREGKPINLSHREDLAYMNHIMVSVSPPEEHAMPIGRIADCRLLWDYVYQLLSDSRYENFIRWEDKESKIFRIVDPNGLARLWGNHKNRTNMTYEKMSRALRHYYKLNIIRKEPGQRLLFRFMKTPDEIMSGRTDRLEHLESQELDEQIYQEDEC
Sequence of HSF1 (Q00613 whole entry): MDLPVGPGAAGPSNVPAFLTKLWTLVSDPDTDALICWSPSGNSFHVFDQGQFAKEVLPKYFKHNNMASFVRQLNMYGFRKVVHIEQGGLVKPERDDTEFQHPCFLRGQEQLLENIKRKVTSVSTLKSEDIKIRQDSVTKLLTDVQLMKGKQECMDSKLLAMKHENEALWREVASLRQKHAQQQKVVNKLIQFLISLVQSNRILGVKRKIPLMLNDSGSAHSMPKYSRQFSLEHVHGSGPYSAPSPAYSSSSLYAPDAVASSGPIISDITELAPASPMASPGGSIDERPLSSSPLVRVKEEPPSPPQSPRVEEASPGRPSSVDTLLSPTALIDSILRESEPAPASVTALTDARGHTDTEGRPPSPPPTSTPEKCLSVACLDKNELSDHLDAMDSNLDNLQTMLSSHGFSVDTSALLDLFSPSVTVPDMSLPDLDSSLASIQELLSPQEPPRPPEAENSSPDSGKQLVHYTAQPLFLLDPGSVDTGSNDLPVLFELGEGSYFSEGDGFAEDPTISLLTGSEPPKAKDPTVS
Sequence of CRX (O43186 whole entry): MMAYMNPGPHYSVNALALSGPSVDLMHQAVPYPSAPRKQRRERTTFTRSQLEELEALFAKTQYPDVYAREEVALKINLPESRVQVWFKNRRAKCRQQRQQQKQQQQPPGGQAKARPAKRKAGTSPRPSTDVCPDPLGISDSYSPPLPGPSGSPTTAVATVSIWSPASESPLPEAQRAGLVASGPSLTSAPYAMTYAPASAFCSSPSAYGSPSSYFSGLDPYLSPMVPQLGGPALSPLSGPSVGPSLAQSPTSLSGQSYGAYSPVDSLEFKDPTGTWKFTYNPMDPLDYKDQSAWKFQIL

Turning to ATTACC, the binding signal in test [1] was 1.25 fold enrichment (6-mer frequency, TF over GST control); in test [2], 1.36 fold enrichment (6-mer frequency, TF over GST control); in [3], 1.58 fold enrichment (6-mer frequency, TF over GST control); in test [4], 1.26 fold enrichment (6-mer frequency, TF over GST control); in test [5] it was 1.17 fold enrichment (6-mer frequency, TF over GST control); in [6] it was 1.21 fold enrichment (6-mer frequency, TF over GST control). For the same sequence, the binding signal in test [7] is 1.4 fold enrichment (6-mer frequency, TF over GST control); in [8], 1.1 fold enrichment (6-mer frequency, TF over GST control); in test [9], 2.17 fold enrichment (6-mer frequency, TF over GST control); in test [10], 1.23 fold enrichment (6-mer frequency, TF over GST control); in [11] it was 1.18 fold enrichment (6-mer frequency, TF over GST control); in test [12], 1.2 fold enrichment (6-mer frequency, TF over GST control). Further, the binding signal in test [13] was 1.27 fold enrichment (6-mer frequency, TF over GST control); in test [14], 1.18 fold enrichment (6-mer frequency, TF over GST control); in test [15], 1.28 fold enrichment (6-mer frequency, TF over GST control); in test [16], 1.32 fold enrichment (6-mer frequency, TF over GST control); in test [17], 1.31 fold enrichment (6-mer frequency, TF over GST control); in test [18] it was 1.33 fold enrichment (6-mer frequency, TF over GST control).

These data come from PMC7862700, “An all-to-all approach to the identification of sequence-specific readers for epigenetic DNA modifications on cytosine”.
